PubChem BioAssay AID2685 (National Center for Advancing Translational Sciences (NCATS), 2010)
In all, about 320,000 compounds went through this assay and about 2,100 (0.66%) were called active. Inconclusive results (about 53%) are left out. The sample holds actives, similar compounds and a random draw of the others, so the mix is not that of the screen. Calls follow the shape of the dose curve; as a rule, active = well fitted inhibition curve with a large enough effect in the signal ratio, with a control signal flat (not every such curve was filed as active); inconclusive = small, poorly fitted or top-dose-only effect, or effect the other way, or a change in a side signal; inactive = flat fitted curve, though single readings scatter; the % refers to the signal ratio.
Potency is read from the fitted curve at half-maximal effect.

Experiment: qHTS Assay for Lipid Storage Modulators in Drosophila S3 Cells;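 as to cell number change: cells counted by Cell Tracker Red CMTPX staining in the red channel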; as to lipid storage change, negative = inhibition: % is scaled to controls: 0 for no effect and ±100 for the full control effect
Settings: BODIPY lipid droplet fluorescence, 18-24 h, cells fed with added oleic acid; cell number change: measured here: cell count max response; series mostly up to 46.1 µM; lipid storage change, negative = inhibition: at the top concentration
How it was run: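 Drosophila S3 cells loaded with oleic acid (400 uM, as added) and compounds at several concentrations; lipid droplets imaged by 488-nm laser-scanning cytometry, 500–530 nm intensity and object ratio to cell channel. Percent activity normalized to 20 uM Triacsin C.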
In the case of `Cc1cc(=O)n2nc(N3CCCC(C(=O)N4CCN(C)CC4)C3)sc2n1` (stereo unspecified), the “lipid storage change, negative = inhibition” value is reported as 2.59% (inactive) and the cell number change is reported as -3.39%.
In the case of `COCCC(=O)NC12CC3CC(CC(C3)C1)C2`, the “outcome” value is reported as “inactive” and the cell number change is reported as -7.91%.
In the case of `O=S(=O)(c1ccc(F)cc1)N1CCCN(Cc2c(F)cccc2F)CC1`, the “outcome” value is reported as “inactive”.
In the case of `COc1ccc(/C=C/C(=O)NCCc2nc3ccccc3[nH]2)cc1`, the “outcome” value is reported as “inactive” and the cell number change is reported as -8.48%.
With `COc1ccccc1NC(=O)c1ccc(-n2ccnc2)c([N+](=O)[O-])c1` the “lipid storage change, negative = inhibition” value was 9.53% (inactive) and the cell number change was 13%.
For `COc1ccc(OC)c(CN2CCN(CCCc3ccccc3)C(CCO)C2)c1` (stereo unspecified), the “outcome” value was “inactive” and the cell number change was 25.4%.
For `Nc1nnnn1CC(=O)OCc1cccc(Br)c1`, the Potency was 2.06 µM (active) and the cell number change was 4.89%.
With `NC(=O)NCCCC(=O)O` the “lipid storage change, negative = inhibition” value was -6.78% (inactive) and the cell number change was -16.4%.
With `CCn1c(SC)nc2cc(S(=O)(=O)N3CCCCC3)ccc21` the “outcome” value was “inactive” and the cell number change was -3.03%.
In the case of `Cc1ccc(N2CCN(S(=O)(=O)N3CCCCC3)CC2)c(C)c1`, the “lipid storage change, negative = inhibition” value is reported as -0.445% (inactive) and the cell number change is reported as 18.1%.
For `CC(CC(=O)N1CCN(c2cccc(Cl)c2)CC1)S(=O)(=O)c1ccc2c(c1)NC(=O)CO2` (stereo unspecified), the Potency was 6.51 µM (active).
In the case of `COC(=O)c1cn(CC(=O)N2C(C)CCCC2C)c2ccccc12` (stereo unspecified), the “lipid storage change, negative = inhibition” value is reported as 1.45% (inactive) and the cell number change is reported as 9.64%.
In the case of `Cc1c(NC(=O)C2(c3ccccc3)CCOCC2)c(=O)n(-c2ccccc2)n1C`, the “lipid storage change, negative = inhibition” value is reported as -12.2% (inactive) and the cell number change is reported as -18.3%.
For `CCn1c(SCC(=O)NC2CCCC2)nnc1-c1c[nH]c2ccccc12`, the “lipid storage change, negative = inhibition” value was 28.1% (inactive) and the cell number change was 30%.
For `COc1ccc(NC(=O)C2CCCN2c2nn3c(=O)cc(C)nc3s2)cc1` (stereo unspecified), the “lipid storage change, negative = inhibition” value was -9.15% (inactive) and the cell number change was 13.8%.
With `COCCCNC(=O)CC(NS(=O)(=O)c1ccc(C)cc1)c1ccco1` (stereo unspecified) the “lipid storage change, negative = inhibition” value was -3.27% (inactive) and the cell number change was 0.789%.
With `Cc1ccccc1Cn1c(C)nc2ccccc21` the Potency was 10.3 µM (active) and the cell number change was -15.1%.
In the case of `OCC1(CCOc2ccccc2)CCN(Cc2ccccc2OC(F)F)CC1`, the “outcome” value is reported as “inactive” and the cell number change is reported as 9.07%.
For `Cc1ccc(Cc2cnc(NC(=O)/C(C#N)=C/c3ccc(-c4ccccc4[N+](=O)[O-])o3)s2)cc1`, the “lipid storage change, negative = inhibition” value was 11.5% (inactive) and the cell number change was -16%.
In the case of `CC(=O)C1=C(O)C(=O)N(Cc2ccccc2)C1c1ccc(F)cc1` (stereo unspecified), the “lipid storage change, negative = inhibition” value is reported as 11.4% (inactive) and the cell number change is reported as -7.48%.
In the case of `O=C(CCCN1C(=O)S/C(=C/c2ccccc2)C1=S)Nc1ccc(C(=O)O)cc1`, the “lipid storage change, negative = inhibition” value is reported as -1.46% (inactive) and the cell number change is reported as 10.3%.
In the case of `Cc1ccccc1OC(=O)CCC(=O)OCCCC(F)(F)C(F)(F)F`, the Potency is reported as 29.1 µM (active) and the cell number change is reported as 10.2%.
For `CC(=O)N1CC(C)Sc2ccc(S(=O)(=O)NCCc3ccc(C)cc3)cc21` (stereo unspecified), the Potency was 6.51 µM (active) and the cell number change was -15.2%.
For `COc1cccc(C2=NOC(C(=O)Nc3ccc4c(c3)OCO4)C2)c1` (stereo unspecified), the “lipid storage change, negative = inhibition” value was 4.64% (inactive) and the cell number change was 7.67%.
In the case of `Cc1ccc(S(=O)(=O)CCc2nc3ccccc3s2)cc1C`, the Potency is reported as 18.4 µM (active) and the cell number change is reported as 19.6%.
With `C/C=C/C(=O)N1CC2(CC(c3cccc(NC(=O)CCCCC)c3)=NO2)C[C@H]1C(N)=O` (stereo partly specified) the “lipid storage change, negative = inhibition” value was 5.76% (inactive) and the cell number change was 7.84%.
With `Cc1cc(NC(=O)CCN2C(=O)/C(=C\c3ccccc3)SC2=S)no1` the “lipid storage change, negative = inhibition” value was -5.44% (inactive) and the cell number change was -8.06%.
With `CCOC(=O)C1CCCN(C(=O)c2ccc3nc(-c4cccc(OC)c4)oc3c2)C1` (stereo unspecified) the “lipid storage change, negative = inhibition” value was -19.1% (inactive) and the cell number change was 6.9%.
In the case of `COc1ccc(Br)cc1CNC(=O)CCC(=O)n1nc(C)c2ccccc21`, the “outcome” value is reported as “inactive” and the cell number change is reported as -11.3%.
For `CCN1CCCC1CNS(=O)(=O)c1c(C)cc(C)cc1C` (stereo unspecified), the “lipid storage change, negative = inhibition” value was 17% (inactive) and the cell number change was -11.3%.
With `CC(=O)N1CCN(c2ccc(NC(=O)c3ccc(N4CCCC4)c([N+](=O)[O-])c3)cc2Cl)CC1` the “outcome” value was “inactive”.
With `COC(=O)C1CCN(S(C)(=O)=O)CC1` the “lipid storage change, negative = inhibition” value was 3.84% (inactive) and the cell number change was 4.24%.
In the case of `CCOC(=O)c1c(-c2ccccc2)csc1NC(=O)/C(C#N)=C/c1ccc(OC)c(OC)c1`, the “lipid storage change, negative = inhibition” value is reported as 15.7% (inactive) and the cell number change is reported as -0.159%.
With `O=C(Nc1cc2c(cc1Br)OCCO2)c1cccnc1` the “lipid storage change, negative = inhibition” value was 29.5% (inactive) and the cell number change was -16.4%.
In the case of `COc1ccc(/C=C2/SC(=O)N(CCNC(=O)C3COc4ccccc4O3)C2=O)cc1` (stereo unspecified), the “lipid storage change, negative = inhibition” value is reported as 7.79% (inactive) and the cell number change is reported as -11.7%.
For `CCS(=O)(=O)n1nc(-c2ccco2)nc1N`, the “lipid storage change, negative = inhibition” value was 0.971% (inactive) and the cell number change was 19.9%.
In the case of `CC(C)C(NC(=O)c1ccco1)C(=O)NCc1ccc(C(=O)O)cc1` (stereo unspecified), the Potency is reported as 6.51 µM (active) and the cell number change is reported as -31.6%.
In the case of `C=CCc1ccc(OCCCCNC2CCCC2)c(OC)c1`, the cell number change is reported as -17.8% and the lipid storage change, negative = inhibition is reported as -10.2% [at 9.22 µM] (inactive).
In the case of `Cc1c(NC(=O)c2n[nH]c(=O)c3ccccc23)c(=O)n(-c2ccccc2)n1C`, the “lipid storage change, negative = inhibition” value is reported as -4.65% (inactive) and the cell number change is reported as 5.44%.
For `CCCCNCC1C(Oc2ccc(Cl)cc2)C(=O)N1c1ccccc1C` (stereo unspecified), the “lipid storage change, negative = inhibition” value was -32% (inactive).
In the case of `Cc1oc(C(=O)O)cc1COc1cccc2cccnc12`, the Potency is reported as 6.51 µM (active) and the cell number change is reported as 7.93%.
With `CC(=O)N(C)c1nc(N)n(-c2ccccc2)n1` the “lipid storage change, negative = inhibition” value was 1.59% (inactive) and the cell number change was 17.4%.
With `CC(C)(C)c1ccc(-n2ncc3c2CCCC3NC(=O)CCn2cncn2)cc1` (stereo unspecified) the Potency was 3.66 µM (active) and the cell number change was -29.9%.
With `O=C1CCCC(=O)N1c1ccc(N2CCN(c3ccc([N+](=O)[O-])cc3)CC2)c([N+](=O)[O-])c1` the Potency was 20.6 µM (active) and the cell number change was -26.2%.
For `O=C(Nc1cccc(NC(=O)c2ccccc2Cl)c1)c1ccc([N+](=O)[O-])o1`, the “lipid storage change, negative = inhibition” value was -9.13% (inactive).
With `O=C(CN1C(=O)c2ccccc2C1=O)Nc1ccc(-c2nc3ccccc3o2)cc1` the “outcome” value was “inactive”.
